“And” between values parts separate entries of the source, which are not always exact repeats. Equal values may be shown once. The source made the active and inactive calls.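 Rule for the calls: active = GFP response vs DMSO above 150% with enough events counted; inconclusive = fewer than 70 events counted for a yeast strain; inactive = the rest.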
Assay: MEP2-GFP expression modulation in yeast, confirmation, flow cytometry, third cherry pick, S. cerevisiae (AID 504321);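 note: median per-cell GFP fluorescence by flow cytometry across all yeast cells; ratio of sample to DMSO median GFP so 100% equals the DMSO level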
Details: S. cerevisiae MEP2-GFP strain, 3 h, at 10 µM, stronger effect = higher value

| Compound | GFP response vs DMSO |
| --- | --- |
| Cc1cc(C)c2ccc(N)nc2c1O | 108% (inactive) |
| CC(=O)CC(=O)Nc1ccc(C(N)=O)cc1 | 112% (inactive) |
| Nc1ccc(O)c2c1C(=O)c1ccccc1C2=O | 112% (inactive) |
| CS(=O)(=O)Oc1ccc(Br)c2cccnc12 | 110% (inactive) |
| O=C(N/N=C/c1ccccc1O)c1cccc2ccccc12 | 110% (inactive) |
| CC(=O)C(CC(=O)N1CCCC1)C(=O)Nc1ccc(Cl)cc1 (centres undefined) | 105% (inactive) |
| O=C(Nc1nc(-c2ccccn2)cs1)c1ccccc1-n1cnnn1 | 94.7% (inactive) |
| Cc1cccc(Nc2cc(=O)[nH]c(=O)[nH]2)c1C | 114% (inactive) |
| CC(=O)Nc1ccc(-c2nc3cc(Cl)ccc3o2)cc1 | 108% (inactive) |
| Nn1cnc2c(c1=O)C1(CCCCC1)Cc1ccccc1-2 | 116% (inactive) |
| CCCC(=O)Nn1cnc2c(c1=O)C1(CCCCC1)Cc1ccccc1-2 | 105% (inactive) |
| O=C(Nc1ccccc1)O/N=C1/CCCc2occc21 | 112% (inactive) |
| O=C(Nc1ccc(-c2nc3ccccc3o2)cc1)c1cccnc1 | 103% (inactive) |
| COc1ccccc1Nc1nc(NCCO)nc(N)c1[N+](=O)[O-] | 105% (inactive) |
| COCC(C)NC(=O)CCS(=O)(=O)c1nc(-c2ccc(OC)cc2)cc(C(F)(F)F)n1 (centres undefined) | 112% (inactive) |
| O=C(O)CCCCCNc1ncnc2ccc(Br)cc12 | 101% (inactive) |
| C/C(=C\C(=O)c1ccc(C)cc1)Nc1cccc(O)c1 | 108% (inactive) |
| Oc1c(I)cc(Cl)c2cccnc12 | 181% (active) |
| Cc1ccc2c(Cl)cc(Cl)c(OCC(=O)O)c2n1 | 108% (inactive) |
| COc1ccc(Nc2nc(NN)nc(C)c2[N+](=O)[O-])cc1 | 101% (inactive) |

| Compound | GFP response vs DMSO |
| --- | --- |
| Cc1ccc(NC(=O)O/N=C2\CCCCC2c2ccc([N+](=O)[O-])cc2[N+](=O)[O-])cc1 (centres undefined) | 105% (inactive) |
| Cn1cccc1C(=O)Nc1nc(-c2ccccn2)cs1 | 101% (inactive) |
| CC1=CN2C(=N)/C(=C/c3ccc([N+](=O)[O-])o3)C(=O)N=C2S1 | 5270% (active) |
| O=C(N/N=C/c1ccccc1)c1cccc2ccccc12 | 103% (inactive) |
| C/C(=C\C(=O)c1ccccc1)Nc1ccc(O)cc1 | 105% (inactive) |
| Oc1ccc(F)c2cccnc12 | 116% (inactive) |
| CCC(=O)Nn1cnc2c(c1=O)C1(CCCCC1)Cc1ccccc1-2 | 110% (inactive) |
| O=C(Nc1ccccc1Cl)ON=C1c2ccccc2-c2ccccc21 | 108% (inactive) |
| COCCNc1nc(N)c([N+](=O)[O-])c(Nc2ccc(F)cc2)n1 | 105% (inactive) |
| COc1ccc(NC(=O)O/N=C2/CCCc3ccc(OC)cc32)cc1 | 112% (inactive) |
| CS(=O)(=O)c1nc(-c2ccc(F)cc2)cc(C(F)(F)F)n1 | 133% (inactive) |
| COc1ccccc1OCc1cc(C(=O)N2CCN(C)C(c3ccccc3)C2)no1 (centres undefined) | 110% (inactive) |
| NC(=O)COc1cccc2cccnc12 | 108% (inactive) |
| O=c1cc(C(F)(F)F)[nH]c2c(OC(F)(F)F)cccc12 | 114% (inactive) |
| CC(=O)Nn1cnc2c(c1=O)C1(CCCCC1)Cc1ccccc1-2 | 114% (inactive) |
| COc1cc(=O)n(C)c2c(O)cccc12 | 110% (inactive) |
| COc1ccc(-c2cc(C(F)(F)F)nc(S(C)(=O)=O)n2)cc1OC | 114% (inactive) and 121% (inactive) |
| Cc1ccc(Nc2nc(N)[nH]c(=O)c2N=O)cc1 | 108% (inactive) |
| CCOC(=O)CS(=O)(=O)c1nc(-c2ccccc2)cc(C(F)(F)F)n1 | 151% (active) |
